A selection: hits, their analogues and other compounds. The true share with any hit is near 4.3%.
NR3A LBD binder = NR3A (human) ligand-binding domain modulation; NR3A LBD differential scanning fluorimetry, Tm shift; 0% = protein alone, 100% = glycine-bound protein; Tm shift relative to glycine control, % at 25 µM; actives 2.5% (n = 340,000); AID 1259313;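 active means melting temperature shift of at least 10% of the positive control shift, at one fixed dose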
CR mimetic SO = yeast age-related superoxide inhibition as caloric restriction mimetic; actives 0.18% (n = 330,000); superoxide response (% of plate mean), % at 10 µM; S. cerevisiae aged cells, superoxide DHE fluorescence; hits give low values;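 active means superoxide response under a set limit, about three screen SD below normal, cut at about 65% in these data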;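 further: yeast aged for seven days with compound at 30 °C before DHE staining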
dFosB act = mouse delta FosB homodimer activation | purified delta FosB, TAMRA-CDK5 oligo fluorescence polarization; percent of positive-control signal above neutral wells | activation, % at 25 µM | actives 0.99% (n = 340,000) | AID 493131;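 active means mean activation above about 17%, with every replicate also reaching it, limit read from the data, passing the limit was not always enough; inconclusive means only one of the two conditions met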
Target sequence (P13346 whole entry, looked up): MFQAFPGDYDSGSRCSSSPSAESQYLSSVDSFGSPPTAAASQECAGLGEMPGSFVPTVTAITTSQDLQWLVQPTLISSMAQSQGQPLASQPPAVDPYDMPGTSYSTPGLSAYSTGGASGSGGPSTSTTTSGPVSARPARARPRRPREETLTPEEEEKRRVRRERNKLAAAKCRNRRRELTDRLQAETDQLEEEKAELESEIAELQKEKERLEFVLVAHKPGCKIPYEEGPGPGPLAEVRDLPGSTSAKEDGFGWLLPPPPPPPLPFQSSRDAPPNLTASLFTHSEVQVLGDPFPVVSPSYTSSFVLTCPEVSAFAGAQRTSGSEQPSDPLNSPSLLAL
UBC13 polyUb = inhibitors of human UBC13 polyubiquitin chain formation | TR-FRET | inhibition, % at 20 µM | P61088 | actives 0.47% (n = 330,000); in the data active means inhibition above about 45%, passing the limit was not always enough; inconclusive means no clear call, values can overlap the other calls
NALP1 inh = inhibitors of NALP1 inflammasome in yeast; actives 0.61% (n = 280,000); inhibition, % at 10 µM; S. cerevisiae NALP1/ASC/caspase-1 growth, X-gal OD620, 72 h; in the data active means inhibition mostly above about 24%, no sharp cut-off; inactive means mostly below about 32%
Casp3 UBC13 ctr = counter-screen for UBC13 inhibitors: human caspase-3 inhibition; actives 4% (n = 1,400); shares compounds with UBC13 polyUb; inhibition, % at 20 µM; AID 488856; Recombinant caspase-3, Caspase-Glo 3/7 luminescence, 60 min;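 active means mean inhibition across replicates above about 26%, limit read from the data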
UBC13 confirm = human UBC13 polyubiquitin inhibition, confirmed. shares compounds with UBC13 polyUb. UBC13 polyubiquitination, TR-FRET, biochemical. inhibition, % at 10 µM. actives 68% (n = 1,400). AID 488859; in the data active means inhibition above about 45%; inconclusive means no clear call, values can overlap the other calls
Large screens that a line does not name were inactive (follow-up assays come after a bar, where shown).

Cc1nc2ccccc2c2oc(C(=O)N3CCC(N4CCCCC4)CC3)cc12	UBC13 polyUb 61.3 | Casp3 UBC13 ctr inactive | UBC13 confirm inactive
Fc1cccc(NC(=S)NCCN2CCOCC2)c1	none
O=C(O)c1ccc2[nH]c3c(c2c1)CSCC3	none
Brc1ccc(-c2nnc3ccc(N4CCN(c5ccccc5)CC4)nn23)cc1	UBC13 polyUb 61.9, NALP1 inh 29.6 | Casp3 UBC13 ctr inactive | UBC13 confirm inactive
CC(C)C[C@H](NC(=O)N1CCn2c1nc1ccccc12)C(=O)N1CCCCC1	none
Cc1cc(C(C)(C)C)cc(C)c1CCNC(=O)c1c(C)noc1C	none (no result: CR mimetic SO, NALP1 inh)
NC(=O)CCCn1c(C(=O)c2cc(Cl)c(N)c(Cl)c2)c2ccc([N+](=O)[O-])cc2[n+]1[O-]	UBC13 polyUb 82 (no result: NALP1 inh) | Casp3 UBC13 ctr inactive | UBC13 confirm 78
CCOc1ccccc1-c1nc(C(N)=O)c2[nH]c(=O)n(-c3ccc(F)cc3)c2n1	UBC13 polyUb 64.9 | Casp3 UBC13 ctr inactive | UBC13 confirm inactive
Cc1ccc(NC(=O)CSc2ncnc3ccccc23)cc1S(=O)(=O)N1CCCCC1	none
Cn1c(SCC(=O)NCc2ccc(F)cc2)ncc(C(=O)Nc2ccccc2)c1=O	UBC13 polyUb 59.7 (no result: NALP1 inh) | Casp3 UBC13 ctr 87.2 | UBC13 confirm 53.4
CN(Cc1ccccc1)C(=O)CCSc1nc(-c2ccc3c(c2)OCO3)cc(C(F)(F)F)n1	UBC13 polyUb 46 | Casp3 UBC13 ctr inactive | UBC13 confirm inactive
Cc1cc(N2CCN(C)CC2)nc2ccc(NC(=S)N3CCN(c4ccc(Cl)cc4)CC3)cc12	UBC13 polyUb 76 | Casp3 UBC13 ctr inactive | UBC13 confirm 70
COc1cc(/C=N/NC(=O)c2ccc(CSc3nc4ccccc4[nH]3)cc2)ccc1O	none
Cc1nc(Nc2ccccc2Cl)sc1C(=O)Nc1ccccc1	none
O=C(CCCc1ccncc1)c1ccccc1	none (no result: CR mimetic SO, UBC13 polyUb, NALP1 inh)
Cn1c(=O)cc(OCCCC(=O)NCCN2CCN(c3ccccc3F)CC2)c2ccccc21	UBC13 polyUb 57.1 | Casp3 UBC13 ctr inactive | UBC13 confirm inactive
CCCCN(C(=O)c1ccco1)c1nnc(-c2cc(OC)c(OC)c(OC)c2)s1	UBC13 polyUb 50 | Casp3 UBC13 ctr inactive | UBC13 confirm inactive
CCN(CC(=O)NCc1cccs1)C(=O)c1ccc(-c2cccc(C(F)(F)F)c2)o1	none (no result: NALP1 inh)
c1ccc(C[C@H]2CNCCN2CCCCC2CCCCC2)cc1	UBC13 polyUb 61 (no result: NALP1 inh) | Casp3 UBC13 ctr inactive | UBC13 confirm 68
Cc1ccc(NC(=O)COC(=O)Cc2ccc(Br)cc2)cc1S(=O)(=O)N1CCOCC1	none (no result: NALP1 inh)
O=C(NCCSc1ncc(-c2ccc(F)cc2)[nH]1)c1ccc2c(c1)OCO2	none (no result: NALP1 inh)
CC1(C)Cc2c(sc(NC(=O)C(=O)N3CCCC3)c2C(N)=O)CO1	UBC13 polyUb 85.6 | Casp3 UBC13 ctr inactive | UBC13 confirm 104.8
COc1cccc2c1C(CCCC(=O)O)CCC2 (configuration not stated)	none (no result: CR mimetic SO, UBC13 polyUb, NALP1 inh)
COc1ccc(NC(=S)Nc2ccc3cn[nH]c3c2)cc1	none
COc1ccccc1[C@@H]1C(c2cccc(C)c2)=NN(c2ccccc2)[C@H]1C(=O)N1CCOC1=O	UBC13 polyUb 46.5 | Casp3 UBC13 ctr inactive | UBC13 confirm 46.4
COCCCNC(=O)C1Cc2cc(S(=O)(=O)N3CCCC3)ccc2N1C(C)=O (configuration not stated)	none
O=C1Nc2cc(C(=O)NCCCN3CCCC3)ccc2S/C1=C\c1ccccc1	none
N#Cc1cc2cc3c(cc2nc1SCC(=O)N1CCOCC1)OCCO3	none
